# Out of some 350,000 compounds screened, about 9,900 (2.8%) were called active. Inconclusive results (about 15%) are left out. Calls follow the shape of the dose curve; as a rule, active = well fitted activation curve with a large enough effect; inconclusive = small, poorly fitted or top-dose-only effect; inactive = no such curve, though single readings can be large or run the other way. Shown is part of a subset that was picked to be rich in actives. A call without a number means that no potency is given here.
# Experiment: A quantitative high throughput screen for small molecules that induce DNA re-replication in MCF 10a normal breast cells. Also: nearly all actives have a fitted effect of over 50% in size.
# Settings: MCF 10A DNA re-replication, Hoechst nuclear intensity, 48 h; series mostly up to 46.1 µM
# Potency is read from the fitted curve at half-maximal effect.
row,Compound,Potency
1,Cc1cccc(OCC(=O)NC(=S)Nc2ccccc2N2CCOCC2)c1,inactive
2,COC(=O)[C@]1(Cc2ccccc2)N[C@H](CN(C)S(=O)(=O)c2ccc(F)cc2)[C@@H]2C(=O)N(Cc3ccccc3)C(=O)[C@@H]21,inactive
3,CCCCNC1(C#N)CCN(Cc2ccccc2)CC1,inactive
4,O=C(CSc1cccc[n+]1[O-])c1ccc(Cl)cc1,inactive
5,CCCCn1nc(C(=O)Nc2cccc(C(=O)NC3CC3)c2)c2ccccc2c1=O,inactive
6,Cc1ccc(-c2noc(-c3ccccc3C(=O)NCC3CCCO3)n2)cc1 (configuration not stated),inactive
7,CC1CCCCC1NC(=O)COC(=O)Cc1ccc(Cl)cc1 (configuration not stated),inactive
8,CCN(CC)S(=O)(=O)c1ccc(OC)c(NC(=O)CCc2c(C)noc2C)c1,inactive
9,Cc1ccc2cc(/C=N/NC(=O)[C@@H]3CCCN3)c(Cl)nc2c1,inactive
10,CC(C)(O)C(=O)NN(C(=O)c1ccccc1)c1cccc(Br)c1,inactive
11,CC1=C(C(=O)OCc2ccccc2)C(c2ccc(C(F)(F)F)cc2)NC(=O)N1CCCCCC(=O)O (configuration not stated),inactive
12,CC(C)(C)OC(=O)C[C@@H]1C/C=C\C[C@@H](CC(=O)N[C@H](CO)Cc2ccccc2)C(=O)NC[C@@H](c2ccccc2)OC1=O,inactive
13,O=C(O)CCC(=O)N(Cc1cccs1)Cc1cccs1,inactive
14,CCCc1cc(=O)[nH]c(SCC(=O)Nc2ccc(C(=O)Nc3ccccc3OC)cc2)n1,inactive
15,Cc1nn(-c2ccccc2)c(Cl)c1C(=O)Nc1ccccc1,inactive
16,CCCc1nc2oc3c(OCC)ncnc3c2c2c1COC(C)(C)C2,inactive
17,CN(C(=O)c1cccc(NC(=O)C2CCN(C(=O)OC(C)(C)C)CC2)c1)C1CCC1,inactive
18,Cc1cn(C2CC(O)C(CO)O2)c(=O)n(CCCc2ccccc2)c1=O (configuration not stated),inactive
19,Cc1ccc2nc(-c3ccncc3)cc(C(=O)Nc3ccc(OC(F)F)cc3)c2c1,14.6 µM (active)
20,CSCCC(NC(=O)COc1ccccc1)C(=O)N(C)CC(=O)Nc1ccc(C)cc1 (configuration not stated),inactive
21,COC(=O)CCCCCN1C(=O)NC(c2ccc(-c3ccccc3)cc2)C(C(=O)OCc2ccccc2)=C1C (configuration not stated),3.26 µM (active)
22,COc1cc(/C=N/Nc2ccc(C)cc2)cc(Br)c1O,25.9 µM (active)
23,COc1ccc(/C=N/NC(=O)c2cccc(C(F)(F)F)c2)cc1,inactive
24,Cc1cccn2c(=O)c3cc(C(=O)N4COCC4(C)C)n(C)c3nc12,inactive
25,CCOC(=O)[C@H]1[C@H]2COc3ccc(Br)cc3[C@@H]2N2C(=O)CN(C)C(=O)[C@@]12C,inactive
26,COc1ccc(N(C(=O)c2snc(C(N)=O)c2N)C(C(=O)NC2CCCC2)c2ccco2)cc1OC (configuration not stated),inactive

row,Compound,Potency
1,COc1ccc(NS(=O)(=O)c2cccc(C(=O)NCCc3ccc(S(N)(=O)=O)cc3)c2)cc1,inactive
2,CC1CCN(C(=O)c2ccc(S(=O)(=O)Cc3cc(F)ccc3F)c([N+](=O)[O-])c2)CC1,18.4 µM (active)
3,Cc1cc(C)c2c3c(sc2n1)C(c1ccccc1)C(C#N)=C(N)O3 (configuration not stated),2.82 µM (active)
4,COC(=O)c1ccc(CNC(=O)Cn2cc(C)c(=O)[nH]c2=O)cc1,inactive
5,CCOC(=O)N1CCN(C(=O)CSc2nc(C)nc3c2c(=O)n(C)c(=O)n3C)CC1,0.651 µM (active)
6,OCC(CO)(CO)NCc1ccc(-c2ccccc2)cc1,inactive
7,CCN(CC)c1ccc(NC(=O)CN2C(=O)NC3(CCc4ccccc43)C2=O)cc1 (configuration not stated),inactive
8,Cc1cc(C)c2nc(N3CCCC3)c(C#N)cc2c1,inactive
9,Cc1cc(C)c(C#N)c(SCc2[nH]nc3c2C(c2ccccc2)C(C#N)=C(N)O3)n1 (configuration not stated),inactive
10,O=c1oc2ccccc2c(=O)c2ccccc12,inactive
11,CCC(=O)c1ccc(OCC(=O)N(CC)CC2COc3ccccc3O2)cc1 (configuration not stated),inactive
12,CCN(CC)c1ccc(NC(=O)c2ccc(Cl)nc2)cc1,5.8 µM (active)
13,CC[C@]12c3[nH]c4ccc(OC)cc4c3CCN1C(=O)C(CC(=O)NCCN1CCOCC1)C[C@@H]2C(=O)N1CCN(C(=O)C2CC2)CC1 (some centres not stated),inactive
14,C=CC[C@@H](CC(=O)N[C@H](CO)Cc1ccccc1)C(=O)N[C@@H](COC(=O)[C@@H](CC=C)Cc1ccc(F)cc1)Cc1c[nH]c2ccccc12,inactive
15,CCOC(=O)c1ccc(NC(=O)C2CC(=O)N(c3ccc4c(c3)OCCO4)C2)cc1 (configuration not stated),inactive
16,COc1ccc(CNC(=O)c2ccc(NS(=O)(=O)c3ccc4[nH]c(=O)[nH]c4c3)cc2)cc1OC,inactive
17,COc1ccc(NC(=O)CNC(=O)Cc2ccccc2)cc1OC,inactive
18,COc1ccc(-c2csc3ncnc(N4CCN(S(=O)(=O)c5cccc(F)c5)CC4)c23)cc1,inactive
19,Cc1ccc(OCCCC(=O)Nc2ccc3c(c2)OCCO3)cc1,inactive
20,CN(CC(=O)NC1CCN(Cc2ccccc2)CC1)S(=O)(=O)c1ccc(Cl)s1,inactive
21,N#Cc1c(-c2ccccc2)nc(SCc2ccc([N+](=O)[O-])cc2)[nH]c1=O,inactive
22,CCOc1cc(NC(=O)c2ccccc2C(=O)O)c(OCC)cc1NC(=O)c1ccccc1F,inactive
23,CCOc1cc(C(=O)N(Cc2ccccc2)c2ccc(C)cc2)ccc1OCC(=O)N1CCOCC1,inactive
24,C/C(=N\NC(=S)Nc1ccc(C)cc1)c1cc2ccccc2o1,13 µM (active)
25,Cc1ccc(-n2c(SCC(=O)N3CCC(C(=O)O)CC3)nc3ccccc3c2=O)cc1C,inactive
26,CC1CCCCC1NC(=O)/C(C#N)=C/C=C/c1ccccc1[N+](=O)[O-] (configuration not stated),2.91 µM (active)

row,Compound,Potency
1,CCOc1cc(NS(=O)(=O)c2ccc(OC)cc2)c(OCC)cc1NC(C)=O,inactive
2,OC(c1nc2ccccc2[nH]1)C(O)C(O)C(O)c1nc2ccccc2[nH]1 (configuration not stated),inactive
3,CCOC(=O)C1=C(NC(=S)NC(=O)c2ccccc2)c2ccccc2CC1(C)C,4.11 µM (active)
4,Cc1ccc(S(=O)(=O)Nc2nc(C)cc(N/N=C/c3ccc(O)cc3)n2)cc1,inactive
5,CN(Cc1ccc(F)cc1)C(=O)CN1C(=O)c2ccccc2S1(=O)=O,inactive
6,Cc1cc(Nc2ccc(Cl)cc2)nc(N2CCOCC2)n1,inactive
7,CCn1c(=O)c(C(=O)NCc2ccc3c(c2)OCO3)c(O)c2ccccc21,inactive
8,CC1=Nn2c(nnc2-c2ccccc2)SC1,inactive
9,Cc1ccc(N(NC(=O)C(C)(C)O)C(=O)c2ccccc2)cc1C,inactive
10,COc1cc(/C=C/C(=O)OCC(=O)NC2CC2)cc(OC)c1OC,inactive
11,CC(=O)Nc1ccc(S(=O)(=O)NCCC(=O)N2CCN(c3ccccc3Cl)CC2)cc1,inactive
12,Cc1cc2nc(C(F)(F)F)cc(-c3cccs3)n2n1,0.92 µM (active)
13,Cc1cc(OCCCC(=O)Nc2cc(S(=O)(=O)N3CCOCC3)ccc2N2CCOCC2)ccc1Cl,inactive
14,COc1ccc(NC(C)=O)cc1NC(=O)CN1CCN(c2ccccn2)CC1,inactive
15,NCCN1CCN2C(=O)CN(C(=O)c3ccccc3)CC12 (configuration not stated),inactive
16,O=C(N[C@H]1C/C=C\C(c2cccc(F)c2)N(Cc2ccccc2)C(=O)C1)OCC1c2ccccc2-c2ccccc21 (some centres not stated),inactive
17,COc1ccccc1Cc1nc(-c2ccc(C)cc2)no1,5.8 µM (active)
18,O=C1COc2ccc(C(=O)CSc3ccc(Br)cc3)cc2N1,inactive
19,O=c1c2ccccc2ncn1CCc1ccncc1,inactive
20,CN1CCN(c2ccc(NC(=O)c3ccccc3)cc2)CC1,inactive
21,NC(N)=Nc1nc(-c2ccccc2)c2cc(Cl)ccc2n1,inactive
22,CC(C)CN1CC(C)C(=O)N(c2ccccc2)C1=S (configuration not stated),inactive
23,CC(C)(C)C(=O)Nc1cccc(-c2ccc[nH]2)n1,inactive
24,N#Cc1c2c(c(-c3ccccc3)[nH]c1=O)CCCC2,inactive
25,COc1ccccc1NC(=O)N(O)C1(C#N)CCCCC1,inactive
26,O=S(=O)(c1ccc(SCc2ccccc2)nc1)N1CCCCCC1,inactive

row,Compound,Potency
1,O=C(Nc1ccccc1N1CCCC1)c1ccc2ccccc2c1,inactive
2,CC(=O)Nc1ccc(NC(=O)C(NS(=O)(=O)c2ccc3c(c2)OCCO3)C(C)C)cc1 (configuration not stated),inactive
3,C[C@H](O)[C@@H]1C(=O)N2CCc3ccc(N4CCOCC4)cc3[C@@H]2C[C@@H]1N(C)C(=O)C(C)(C)C,inactive
4,COC(=O)c1c(NC(=O)CSc2nncs2)sc2c1CCCCC2,0.231 µM (active)
5,COc1ccc(S(=O)(=O)N2CCOCC2)cc1NC(=O)Cc1coc2cc(C)ccc12,inactive
6,c1ccc(-n2nnnc2-c2cccnc2)cc1,inactive
7,CN(c1ccccc1)S(=O)(=O)c1ccc(C(=O)N2CCN(c3ccccc3Cl)CC2)cc1,inactive
8,NC(=O)c1c(Nc2nc3c(F)cccc3s2)sc2c1CCCC2,20.6 µM (active)
9,COc1cc(C(=O)N2CCN(S(=O)(=O)c3ccc(C(C)C)cc3)CC2)ccc1OCC(=O)N1CCOCC1,inactive
10,COc1cc(C(=O)Nc2oc(-c3ccccc3)c(-c3ccccc3)c2C#N)cc(OC)c1OC,inactive
11,CCSc1nsc(NC(=O)Nc2cccc(C(C)=O)c2)n1,16.4 µM (active)
12,O=C(NCCCN1CCOCC1)c1cn(-c2ccccc2)nc1-c1ccc(F)cc1,inactive
13,C=C(C)CNc1cc(S(=O)(=O)N2CCOCC2)ccc1Oc1ccccc1,inactive
14,C/C(=N\NC(=O)Cc1ccc(Cl)cc1)c1ccccn1,inactive
15,CCSc1nsc(NC(=O)Nc2ccccc2OC)n1,inactive
16,O=C(CSc1ccc(/C=N/NC(=O)c2cccc(F)c2)o1)Nc1ccccc1,inactive
17,COC(C/C=C/C(=O)[C@@H](C)OCc1ccccc1)OC,18.4 µM (active)
18,CSc1ncccc1C(=O)NC1CCCCCC1,inactive
19,O=C(COC(=O)C1CCCO1)Nc1nc(-c2ccc(F)cc2)cs1 (configuration not stated),inactive
20,O=C(CN1C(=O)COc2ccccc21)Nc1ccc(F)cc1,20.6 µM (active)
21,COc1cccc(C(=O)Nc2ccc(N3CCN(C(=O)c4ccco4)CC3)cc2)c1,20.6 µM (active)
22,CCS(=O)(=O)C1=NSC2=NC(=O)/C(=C\c3ccc(OS(=O)(=O)c4ccccc4)cc3)C(=N)N21,inactive
23,CC(C)(C)OC(=O)C[C@@H]1C/C=C\C[C@@H](CC(=O)N(CCO)Cc2ccccc2)C(=O)N[C@H](Cc2ccccc2)COC1=O,20.6 µM (active)
24,Cc1ccc(-c2csc(NC(=O)Cn3[nH]c(=O)c4ccccc4c3=O)n2)cc1,3.26 µM (active)

# Reference: PubChem BioAssay AID624296 (National Center for Advancing Translational Sciences (NCATS), 2012)
